# From PubChem BioAssay AID1347418 (Sanford-Burnham Center for Chemical Genomics, 2020)
# Among all 1,300 compounds or so, about 750 (58%) were called active. This is one part of the list.
# Molecular target: Sulfhydryl oxidase 1 (Homo sapiens) (UniProt O00391)
# Assay: QSOX1 enzyme inhibitors, primary screen, biochemical, ROS-Glo H2O2 luminescence, HTS (AID 1347418)
# Details: recombinant QSOX1, ROS-Glo H2O2 luminescence; at 12.5 µM; stronger effect = higher value; active = any value above zero
# Sequence of Sulfhydryl oxidase 1 (Homo sapiens) (O00391 whole entry, looked up): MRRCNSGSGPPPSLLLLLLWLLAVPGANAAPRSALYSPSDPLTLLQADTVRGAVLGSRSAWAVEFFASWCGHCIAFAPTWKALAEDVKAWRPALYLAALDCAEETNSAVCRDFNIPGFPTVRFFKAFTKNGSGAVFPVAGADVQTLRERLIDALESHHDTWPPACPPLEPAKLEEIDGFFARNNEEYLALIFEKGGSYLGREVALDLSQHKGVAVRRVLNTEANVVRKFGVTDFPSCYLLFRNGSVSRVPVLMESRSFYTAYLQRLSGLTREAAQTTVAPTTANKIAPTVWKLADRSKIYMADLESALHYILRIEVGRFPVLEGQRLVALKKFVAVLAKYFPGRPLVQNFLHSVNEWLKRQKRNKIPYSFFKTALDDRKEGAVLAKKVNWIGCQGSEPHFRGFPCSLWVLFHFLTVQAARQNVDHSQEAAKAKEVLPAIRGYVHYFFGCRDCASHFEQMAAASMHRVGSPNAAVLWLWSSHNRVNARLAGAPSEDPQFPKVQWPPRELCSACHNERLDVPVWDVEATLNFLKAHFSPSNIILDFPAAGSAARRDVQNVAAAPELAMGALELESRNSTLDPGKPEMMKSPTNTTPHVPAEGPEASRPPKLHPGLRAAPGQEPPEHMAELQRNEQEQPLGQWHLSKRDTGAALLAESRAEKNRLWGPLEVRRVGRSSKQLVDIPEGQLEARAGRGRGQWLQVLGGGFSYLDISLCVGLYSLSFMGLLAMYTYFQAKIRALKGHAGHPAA
row,SMILES,inhibition
1,O=C1NC(=O)/C(=C/c2ccc(-c3ccc(F)cc3O)o2)S1,27.2% (active)
2,O=C(/C=C/c1ccc(O)cc1)c1ccc(O)cc1O,20.8% (active)
3,C=C1C(=O)O[C@@H]2[C@H]3O[C@]3(C)CCC=C(C)CC[C@@H]12,0.5% (active)
4,CC(C)C(=O)Nc1ccc([N+](=O)[O-])c(C(F)(F)F)c1,6.8% (active)
5,CCOC(=O)C1=C(C)NC(C)=C(C(=O)OCC)C1c1c(F)c(F)c(F)c(F)c1F,-3.2% (inactive)
6,c1ccc(C2CN3CCSC3=N2)cc1 (configuration not stated),0.3% (active)
7,CC1CCN(CC[C@H]2CCCN2S(=O)(=O)c2cccc(O)c2)CC1,-3.7% (inactive)
8,O=C(CCNNC(=O)c1ccncc1)NCc1ccccc1,3.1% (active)
9,CC(C)(C)c1ccc(/C=C/C(=O)Nc2ccc3c(c2)OCCO3)cc1,-1.6% (inactive)
10,CCC1(O)CC2CN(CCc3c([nH]c4ccccc34)[C@@](C(=O)OC)(c3cc4c(cc3OC)N(C)C3[C@]45CCN4CC=C[C@@](CC)([C@@H](OC(C)=O)[C@]3(O)C(=O)OC)[C@H]45)C2)C1 (some centres not stated),6.7% (active)
11,Oc1ccc(/C=C/c2ccc(/C=C/c3ccc(O)cc3)c(Br)c2)cc1,1% (active)
12,CCN(CC)CCNC(=O)c1cc(S(C)(=O)=O)ccc1OC,-3.2% (inactive)
13,CC/C(=C(\c1ccccc1)c1ccc(OCCN(C)C)cc1)c1ccccc1,2.2% (active)
14,COc1ccccc1N1CCN(CCN(C(=O)c2ccc(I)cc2)c2ccccn2)CC1,11.2% (active)
15,OC(CCN1CCCCC1)(c1ccccc1)C1CC2C=CC1C2 (configuration not stated),2.7% (active)
16,COc1ccccc1N1CCN(CCN(C(=O)c2ccc(F)cc2)c2ccccn2)CC1,7.1% (active)
17,CN1C[C@H](C(=O)N[C@]2(C)O[C@@]3(O)[C@@H]4CCCN4C(=O)[C@H](Cc4ccccc4)N3C2=O)C[C@@H]2c3cccc4[nH]cc(c34)C[C@H]21,10% (active)
18,CCCCC[C@H](CC(=O)NO)C(=O)N[C@H](C(=O)N1CCC[C@H]1CO)C(C)C,-6.2% (inactive)
19,O=C(c1ccc(Cl)cc1)N1CCN(c2ccc([N+](=O)[O-])c3ncccc23)CC1,1.5% (active)
20,CC(N=C(NC#N)Nc1ccncc1)C(C)(C)C (configuration not stated),4.4% (active)
21,CCCNCC(O)COc1ccccc1C(=O)CCc1ccccc1 (configuration not stated),-7.1% (inactive)
22,Oc1cc(O)c2c(c1)O[C@H](c1ccc(O)c(O)c1)[C@@H](O)C2,12.2% (active)
23,CC[N+](CC)(CC)CC,0.9% (active)
24,CNC(=O)[C@H]1O[C@@H](n2cnc3c(NCc4ccc(N)cc4)ncnc32)C(O)[C@H]1O (some centres not stated),6% (active)
25,CC(C)COC(=O)OCN1C(=O)CN(CCN2CC(=O)N(COC(=O)OCC(C)C)C(=O)C2)CC1=O,2.6% (active)

row,SMILES,inhibition
1,O=C(O)C1=CCCN(CCON=C(c2ccccc2)c2ccccc2)C1,1.1% (active)
2,CO/N=C(\C(=O)N[C@@H]1C(=O)N2C(C(=O)O)=C(CSc3nc(=O)c(O)nn3C)CSC12)c1csc(N)n1 (some centres not stated),-1.9% (inactive)
3,CNC(=O)c1cc2c(cn1)[nH]c1ccccc12,-3.2% (inactive)
4,O=C(O)C1CCCNC1 (configuration not stated),1% (active)
5,COc1ccccc1N1CCN(CCCNc2cc(=O)n(C)c(=O)n2C)CC1,10.9% (active)
6,COc1ccc(CCN(C)CCCC(C#N)(c2cc(OC)c(OC)c(OC)c2)C(C)C)cc1OC (configuration not stated),4% (active)
7,O=C(/C=C/c1ccc(O)c(O)c1)OCCc1ccccc1,19.7% (active)
8,NCCSSCCN,10.5% (active)
9,Nc1nc(Nc2ccccc2)nc2c1ncn2[C@@H]1O[C@H](CO)[C@H](O)C1O (some centres not stated),-2.6% (inactive)
10,O=c1c(-c2ccc(O)cc2)coc2cc(O)cc(O)c12,-5.9% (inactive)
11,NCC(O)C1CCCCCCC1 (configuration not stated),11.2% (active)
12,N#CC(C#N)=C(N)/C(C#N)=C/c1ccc(O)cc1,11.6% (active)
13,CC(=O)OCC(=O)[C@@]1(O)CC[C@H]2[C@@H]3CCC4=CC(=O)CC[C@]4(C)[C@H]3C(=O)C[C@@]21C,-7.3% (inactive)
14,CS(=O)(=O)Nc1ccc([N+](=O)[O-])cc1Oc1ccccc1,-0.8% (inactive)
15,O.O.[NH2-].[NH2-].[NH2-].[NH2-].[NH2-].[NH2-].[NH2-].[NH2-].[NH2-].[NH2-].[NH2-].[NH2-].[NH2-].[NH2-].[Ru].[Ru].[Ru],20.7% (active)
16,O=C(O)c1cc([N+](=O)[O-])ccc1NCCCc1ccccc1,2.3% (active)
17,COc1cc2ncnc(Nc3cccc(Cl)c3)c2cc1OC,-1.3% (inactive)
18,CC(=O)[C@]1(O)Cc2c(O)c3c(c(O)c2[C@@H](O[C@H]2C[C@H](N)[C@H](O)[C@H](C)O2)C1)C(=O)c1ccccc1C3=O,-0.7% (inactive)
19,c1ccc2nc(C3=NCCN3)ccc2c1,0.1% (active)
20,CCC1(O)CC2CN(CCc3c([nH]c4ccccc34)[C@@](C(=O)OC)(c3cc4c(cc3OC)N(C=O)C3[C@]45CCN4CC=C[C@@](CC)([C@@H](OC(C)=O)[C@]3(O)C(=O)OC)[C@H]45)C2)C1 (some centres not stated),-0.2% (inactive)
21,C1CCC(N=C(NC23CC4CC(CC(C4)C2)C3)N2CCOCC2)CC1,-2.2% (inactive)
22,COC(=O)[C@H]1[C@H]2C[C@@H]3c4[nH]c5cc(OC)ccc5c4CCN3C[C@H]2C[C@@H](OC(=O)c2cc(OC)c(OC)c(OC)c2)[C@@H]1OC,11.6% (active)
23,CC(=O)/C(C)=N/O,-5.2% (inactive)
24,NCCCS(=O)(=O)O,4.4% (active)
25,O=[N+]([O-])c1ccc(-c2nc(-c3ccc(F)cc3)c(-c3ccncc3)[nH]2)cc1,6.9% (active)

row,SMILES,inhibition
1,CC(C)(C)c1onc(OCP(=O)(O)O)c1CC(N)C(=O)O (configuration not stated),4.7% (active)
2,NC(CO)C(=O)NNCc1ccc(O)c(O)c1O (configuration not stated),25.6% (active)
3,NCCS(=O)O,-0.7% (inactive)
4,CCN(CC)CCNC(=O)c1ccc(N)cc1,-7.4% (inactive)
5,Clc1ccc2nsnc2c1NC1=NCCN1,1.5% (active)
6,O=C(O)CCCC[C@@H]1CCSS1,-2.4% (inactive)
7,O=c1c(O)c(-c2cc(O)c(O)c(O)c2)oc2cc(O)cc(O)c12,25.8% (active)
8,COc1ccc2c(c1)CCC1C2CC[C@@]2(C)C1CC[C@@H]2NCCCCCCN1C(=O)CCC1=O (some centres not stated),-2.7% (inactive)
9,CC(=O)N[C@@H](CS)C(=O)O,1.8% (active)
10,Cc1cccc(-c2[nH]c(C(C)(C)C)nc2-c2ccc3nccnc3c2)n1,6% (active)
11,C=CCc1ccccc1OCC(O)CNC(C)C (configuration not stated),6.4% (active)
12,O=C(O)CCC/C=C\C[C@@H]1[C@@H](/C=C/[C@H](O)C2Cc3ccccc3C2)[C@@H](F)C[C@@H]1O,7.1% (active)
13,CN1CCN(C2Cc3ccccc3Sc3ccc(Cl)cc32)CC1 (configuration not stated),-2.3% (inactive)
14,CCc1c(C)[nH]c2c1C(=O)C(CN1CCOCC1)CC2 (configuration not stated),-0.8% (inactive)
15,O=C(O)CNC(=O)C(CS)Cc1ccccc1 (configuration not stated),-1.4% (inactive)
16,Nc1nc2c(ncn2COCCO)c(=O)[nH]1,0% (inactive)
17,CCCC1O[C@@H]2C[C@H]3[C@@H]4CCC5=CC(=O)C=C[C@]5(C)[C@H]4[C@@H](O)C[C@]3(C)[C@]2(C(=O)CO)O1 (some centres not stated),-0.8% (inactive)
18,O=C1N(c2ccccc2)c2ccccc2C1(Cc1ccncc1)Cc1ccncc1,-3.5% (inactive)
19,CC(=O)SC1CC2=CC(=O)CC[C@]2(C)C2CC[C@@]3(C)C(CC[C@@]34CCC(=O)O4)C12 (some centres not stated),-4.3% (inactive)
20,COc1ccc2c(c1)c(CC(=O)O)c(C)n2C(=O)c1ccc(Cl)cc1,4.9% (active)
21,O=c1ccc2ccc(O)c(O)c2o1,31.6% (active)
22,CCN1CCCC1CNC(=O)c1cc(S(=O)(=O)CC)c(N)cc1OC (configuration not stated),-1% (inactive)
23,CCCCS(=N)(=O)CCC(N)C(=O)O (configuration not stated),5.6% (active)
24,Nc1c2c(nc3ccccc13)CCCC2O (configuration not stated),-1% (inactive)
25,CCc1ccc(/C=C2/SC(=S)NC2=O)cc1,-3% (inactive)

row,SMILES,inhibition
1,Oc1cc(O)cc(/C=C/c2ccc(O)c(O)c2)c1,44% (active)
2,NC(=O)c1ncn([C@@H]2O[C@H](CO)[C@@H](O)[C@H]2O)n1,-3.1% (inactive)
3,CNCCC(Oc1ccc(C(F)(F)F)cc1)c1ccccc1 (configuration not stated),2.1% (active)
4,N[C@@H](CS(=O)O)C(=O)O,-2.6% (inactive)
5,N[C@@H](Cc1c[nH]c2ccccc12)C(=O)O,-0.2% (inactive)
6,N[C@H](C(=O)O)[C@H](Cc1ccccc1)C(=O)O,0.5% (active)
7,Fc1cccc(/C=N/N=C/c2cccc(F)c2)c1,1.9% (active)
8,Cn1c(=O)c2[nH]c(C3CCCC3)nc2n(C)c1=O,3.9% (active)
9,COc1ccccc1N1CCN(CCN2C(=O)CC3(CCCC3)CC2=O)CC1,17.2% (active)
10,Cc1cc(O)c2c(c1)C(=O)c1cc(O)cc(O)c1C2=O,10.6% (active)
11,NC(CCCP(=O)(O)O)C(=O)O (configuration not stated),0% (inactive)
12,O=C(c1ccc(OCCCc2cnc[nH]2)cc1)C1CC1,-3.2% (inactive)
13,COc1cc2nc(N3CCN(C(=O)OCc4ccccc4)C(C(=O)NC(C)(C)C)C3)nc(N)c2cc1OC (configuration not stated),4.3% (active)
14,C=CC(N)CCC(=O)O (configuration not stated),0.6% (active)
15,CC(C)C(=O)c1c(C(C)C)nn2ccccc12,-4.2% (inactive)
16,CC1=C(/C=C/C(C)=C/C=C/C(C)=C\C(=O)O)C(C)(C)CCC1,-3% (inactive)
17,Cc1ccccc1/C=C/C1=NCCN1,0.5% (active)
18,CCCCCCCCCCCCCCCCCCOC[C@H](COP(=O)([O-])OCC[N+](C)(C)C)OC,3.3% (active)
19,CC(C)(C)c1ccc(C(O)CCCN2CCC(C(O)(c3ccccc3)c3ccccc3)CC2)cc1 (configuration not stated),-4% (inactive)
20,CCCn1c(=O)c2c(ncn2C)n(CCC)c1=O,4.1% (active)
21,CCn1ccnc1CC1COc2ccccc2O1 (configuration not stated),0.9% (active)
22,C1CCc2nnnn2CC1,-0.2% (inactive)
